# Results: PubChem BioAssay AID687001 (Broad Institute, 2013)
# Potency and affinity values are given separately. A number with no mark means an inactive call.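 The calls were made as follows: active = signal-lowering compounds whose fitted half-maximal concentration is at or below twice the top tested dose in every run; inconclusive = runs disagree, flat 30 to 70% inhibition, or poor curve fit; inactive = the rest.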
# Target: Protein S100-A4 (Homo sapiens) (UniProt P26447)
# Assay: human S100A4 peptide interaction inhibition curves – biochemical, fluorescence polarization, cherry-picked hits, dose response (AID 687001);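 also: 0% = DMSO neutral control wells and -100% = TFP positive control wells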
# Details: FP, S100A4/TAMRA-myosin IIA peptide binding; series mostly up to 11 µM; activity change, negative = inhibition: at the top concentration
# Protein S100-A4 (Homo sapiens), sequence (P26447 whole entry, looked up): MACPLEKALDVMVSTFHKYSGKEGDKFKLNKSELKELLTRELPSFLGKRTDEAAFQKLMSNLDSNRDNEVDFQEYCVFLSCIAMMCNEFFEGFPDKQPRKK
row,SMILES,"activity change, negative = inhibition [%]"
1,Cc1ccc(OCCOCCn2cnc3ccccc3c2=O)c([N+](=O)[O-])c1,3.84
2,CCCN1[C@H](C(=O)N2CCCCC2)[C@@H](CO)[C@@H]2Cn3c(ccc(-c4ccccc4F)c3=O)[C@@H]21,0.141
3,O=C(c1ccc(Br)o1)N1CCC(Cc2ccccc2)CC1,-1.09
4,CC(=O)Nc1ccc(S(=O)(=O)Nc2ccc3c(c2)OCO3)cc1,-3.04
5,CCOC(=O)[C@]12CCC=C1N(Cc1cccc3ccccc13)C(=O)[C@H](CC(=O)N1CCOCC1)C2,-5.12
6,COc1ccc(NC(=O)Nc2cccc3c2O[C@H](CN(C)Cc2ccc4c(c2)OCO4)[C@@H](C)CN([C@@H](C)CO)C3=O)cc1,9.31
7,C[C@@H]1CN([C@H](C)CO)C(=O)c2cc(NS(=O)(=O)c3ccc(Cl)cc3)ccc2O[C@@H](C)CCCCO[C@H]1CN(C)Cc1ccc(Cl)c(Cl)c1,12.6
8,C[C@@H]1CN([C@H](C)CO)C(=O)c2ccccc2-c2ccccc2CO[C@H]1CN(C)C(=O)Oc1ccccc1,-2.82
9,O=C(OCc1ccccc1)/C(=C/c1ccccc1Cl)NC(=O)c1ccco1,1.77
10,COc1ccc(/C=C(\C#N)C(=O)c2cccn2C)cc1,-18
11,Cc1ccc(NC(=O)CCCCCN2C(=O)[C@@H]3Cc4ccccc4CN3C2=O)cc1,-0.003
12,CCC(=O)N1C[C@@H]2[C@H](c3ccccc31)[C@@H](CO)N2C(=O)CC,0.177
13,O=C(NCCC1=CCCCC1)c1ccc(Cl)c(S(=O)(=O)N2CCCCC2)c1,-0.676
14,CC(C)CC#Cc1ccc([C@@H]2[C@H](CO)N3C(=O)CN(C(=O)c4ccccn4)C[C@@H]23)cc1,1.32
15,Cc1ccc(S(=O)(=O)N(C)C[C@@H]2Oc3c(NC(=O)C4CCCCC4)cccc3C(=O)N([C@H](C)CO)C[C@@H]2C)cc1,7.16
16,C[C@@H]1CCCCO[C@H](CN(C)C(=O)NC2CCCCC2)[C@@H](C)CN([C@@H](C)CO)C(=O)c2cc(NC(=O)Nc3ccc(C(F)(F)F)cc3)ccc2O1,21.9
17,O=C(Nc1ccc2c(c1)OCO2)N[C@@H]1CC[C@@H](CCNC(=O)C2CCCC2)O[C@H]1CO,-2.33
18,O=C(c1cc2c(s1)-c1ccccc1S(=O)(=O)C2)N1CCN(Cc2ccccc2)CC1,3.56
19,Cn1c(=O)[nH]c2c(nc(-c3ccc(Cl)cc3)n2C)c1=O,-3.52

row,SMILES,"activity change, negative = inhibition [%]"
1,COC(=O)C[C@H]1CC[C@@H](NC(=O)Nc2cccc(OC)c2)[C@@H](CO)O1,-1.56
2,CCn1c(=S)sc2c(=O)n(CC(=O)Nc3ccc(C(C)=O)cc3)c(C)nc21,17.8
3,C[C@@H]1CN([C@@H](C)CO)C(=O)c2cc(NC(=O)CCCCCC(=O)Nc3ccccc3N)ccc2O[C@H]1CN(C)C(=O)Nc1ccc2c(c1)OCO2,4.37
4,COc1ccc(CN(C)C[C@@H]2Oc3ccc(NC(=O)Cc4ccccc4)cc3CC(=O)N([C@@H](C)CO)C[C@H]2C)cc1,7.7
5,COc1ccc(S(=O)(=O)Nc2ccc3c(c2)C(=O)N([C@H](C)CO)C[C@H](C)[C@H](CN(C)C(=O)Nc2ccccc2)OCCCC[C@H](C)O3)cc1,19
6,O=C(/C=C/c1ccccc1)Nc1cc(S(=O)(=O)N2CCOCC2)ccc1N1CCOCC1,3.07
7,CC(C)NC(=O)COc1coc(CN2CCN(c3ccccc3)CC2)cc1=O,-3.46
8,COC(=O)c1ccc2c(=O)n(CCCCCC(=O)NC3CCCCC3)c(=O)[nH]c2c1,2.1
9,CCOC(=O)C1(C)CCN1C(=O)c1csnn1 (stereo not drawn),-0.883
10,CCCNC(=O)N1CC(=O)N2[C@H](CO)[C@@H](c3ccc(-c4ccc(F)cc4)cc3)[C@H]2C1,8.48
11,CCOC(=O)Cc1csc(NC(=O)c2c(-c3ccccc3)noc2C)n1,-2.68
12,CCc1ccc(C(=O)NNC(=O)c2c(CC)noc2C)cc1,1.61
13,COc1nnc(-c2ccc(C)c(S(N)(=O)=O)c2)c2ccccc12,-1.16
14,CCCC(=O)Nc1ccc2c(c1)OC[C@H](C)N(CCC(F)(F)F)C[C@H](C)[C@@H](OC)CN(C)C2=O,2.5
15,C[C@@H]1CN([C@H](C)CO)C(=O)CCCn2cc(nn2)CO[C@H]1CN(C)S(C)(=O)=O,-4.05
16,COc1ccc(S(=O)(=O)Nc2ccc3c(c2)C(=O)N([C@@H](C)CO)C[C@@H](C)[C@H](CN(C)C(=O)Nc2ccccc2)OCCCC[C@@H](C)O3)cc1,51.9
17,O=S(=O)(NCC(c1ccc2c(c1)OCO2)N1CCN(c2ccccc2)CC1)c1ccccc1 (stereo not drawn),1.36
18,COc1cc2cnc(-c3ccccc3F)cc2cc1OC,-1.06
19,COC(=O)CCC(C)C1CCC2C3CCC4CC(O)CCC4(C)C3=CC(=O)C12C (stereo not drawn),-0.405
